Sampled rows, rich in hits. Any-hit rate of the full collection: about 15%.
HCV inh = qHTS Assay for Inhibitors of Hepatitis C Virus (HCV) | AID 651820, 2012 | Potency, µM (titrated, usually from 41.8 µM), for the others: at the highest dose activity change, negative = inhibition, usual class: inhibitors | actives 3.4% (n = 340,000) | Huh7.5.1 HCVcc-Cre infection, luciferase reporter, 44 h; note: potency is the fitted concentration of half-maximal effect; % is set by controls: 0 for no effect and ±100 for the full control effect
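HCVcc-Cre virus at an moi near 0.5 was added right after compound to cells cultured 4 h from seeding (1,000 cells/well). Luciferase activity was determined 44 h later, 15 min after substrate addition at RT.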
Sm TGR inh = qHTS Assay for the Inhibitors of Schistosoma Mansoni Peroxiredoxins | Schistosoma mansoni thioredoxin glutathione reductase (TGR), Q962Y6 | purified TGR, DTNB reduction, TNB absorbance 405 nm | Potency, µM (highest dose often 114 µM), without a hit: at the highest dose activity change, negative = inhibition, most hits filed as inhibitors | actives 3% (n = 360,000); note: potency is the fitted concentration of half-maximal effect; % is set by controls: 0 for no effect and ±100 for the full control effect; nearly all actives have a fitted effect of over 60% in size
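TGR 20 nM + NADPH 100 uM (dispensed conc.), cpd preinc 15 min RT; start with NADPH (500 uM addition) then DTNB (15 mM addition). Kinetic TNB absorbance, 405 nm filter. Four-parameter Hill fit across titration.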
Pf growth 96h = Primary qHTS for delayed death inhibitors of the malarial parasite plastid, 96 hour incubation. P. falciparum luciferase reporter growth, 96 h. Potency, µM (doses to about 28.7 µM), without a hit: at the highest dose activity change, negative = inhibition, usual class: inhibitors. actives 6.9% (n = 320,000); note: potency is the fitted concentration of half-maximal effect; % is set by controls: 0 for no effect and ±100 for the full control effect
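Delayed-death screen, second-generation endpoint: infected erythrocytes, 2% hematocrit, 0.05% parasitemia final; 96 hours at 37 C, 5% CO2; luciferase detection reagent; luminescence decrease equals reduced growth.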
Pf growth 48h = Primary qHTS for delayed death inhibitors of the malarial parasite plastid, 48 hour incubation; P. falciparum luciferase growth in erythrocytes, 48 h; Potency, µM (doses to about 28.7 µM), inactives show at the top dose activity change, negative = inhibition, most hits filed as inhibitors; actives 5.9% (n = 310,000); AID 504832, 2011; note: potency is the fitted concentration of half-maximal effect; % is set by controls: 0 for no effect and ±100 for the full control effect
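Cell-based growth assay: transgenic P. falciparum expressing firefly luciferase, cultured in red cells within RPMI 1640 containing 0.5% w/v Albumax, 24 mM bicarbonate and gentamycin. A drop in luciferase activity indicates inhibition.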
SARS PLP yeast = qHTS of Yeast-based Assay for SARS-CoV PLP; S. cerevisiae expressing SARS-CoV PLpro, growth rescue; Potency, µM (doses to about 32.9 µM), inactives show top-dose activity, positive = growth rescue, usual class: activators; actives 0.19% (n = 330,000); calls by dose curve; note: potency is the fitted concentration of half-maximal effect; 0% is about no effect; nearly all actives have a fitted effect of over 55% in size
HCMV inh = qHTS Assay for inhibitors of the human cytomegalovirus (HCMV); HFF cells, HCMV-luciferase reporter, 72 h; active compounds read low; activity change, negative = inhibition, % at 57.5 µM; actives 4.5% (n = 410,000); AID 1259415, 2018; in the data active = activity change below about -60%; inconclusive = no clear call, values can overlap the other calls; inactive = above about -39%; note: % is set by controls: 0 for no effect and ±100 for the full control effect
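Two compound doses tested in HFFs infected with HCMV-luciferase, MOI 1 PFU/cell, 72 h at 37C. Lysate luminescence read with OneGlo; data normalized against buffer-only and 10uM Salinomycin inhibitor controls.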
Active calls of the source: *; [ ] = another dose, or the depositor's remark. Unless noted, calls come from the whole dose curve; as a rule, active = well fitted curve in the direction sought with a large enough effect; inconclusive = small, poorly fitted or top-dose-only effect, or another doubt; inactive = no such curve, though single readings can be large; an effect the other way counts as inactive or inconclusive.

What do the screens show for `C=CCn1c(SCC(N)=O)nc2scc(-c3ccc(C)o3)c2c1=O`?
HCV inh: inconclusive; Sm TGR inh: 18µM*; Pf growth 96h: 2%; Pf growth 48h: 141%; SARS PLP yeast: 1%; HCMV inh: 50

What do the screens show for `CCOc1ccccc1NC(=O)C(OC(=O)c1cc(C)oc1C)c1ccccc1` (stereo not given)?
HCV inh: -9%; Sm TGR inh: -4%; Pf growth 96h: inconclusive; Pf growth 48h: 13µM*; SARS PLP yeast: 3%; HCMV inh: inconclusive

Results for COc1ccccc1NC(=O)Cn1nnc(-c2ccccc2NS(=O)(=O)c2ccccc2)n1 ?
HCV inh: inconclusive; Sm TGR inh: 0%; Pf growth 96h: -22%; Pf growth 48h: inconclusive; SARS PLP yeast: 6%; HCMV inh: -67*

Results for CN(C(=O)CS(=O)(=O)c1cn(CC(=O)N2CCOCC2)c2ccccc12)c1ccccc1 ?
HCV inh: 22%; Sm TGR inh: -11%; Pf growth 96h: -1%; Pf growth 48h: -8%; SARS PLP yeast: 4%; HCMV inh: -21

What do the screens show for `C=CCn1c(SCC(=O)c2ccc(O)c(O)c2)nnc1-c1ccc(OC)cc1`?
HCV inh: inconclusive; Sm TGR inh: 0%; Pf growth 96h: inconclusive; Pf growth 48h: 2.6µM*; SARS PLP yeast: -1%; HCMV inh: -17

What do the screens show for `COc1ccc(OC)c(NCc2cccn2-c2nnc(N3CCCCC3)s2)c1`?
Sm TGR inh: -15%; HCMV inh: inconclusive

How did Cc1ccc(Cl)cc1N1CCN(C(=O)C2CCN(S(=O)(=O)c3c(C)nn(C)c3C)CC2)CC1 do in these assays?
HCV inh: 11µM*; Sm TGR inh: -9%; Pf growth 48h: 8.3µM*; SARS PLP yeast: 6%; HCMV inh: -37

How did Cc1ccc(OCc2nnc(-c3ccc(Cl)cc3)o2)cc1 do in these assays?
HCV inh: 11%; HCMV inh: -28

What do the screens show for `CC(C(=O)NCc1ccccc1Cl)N1C(=O)c2ccccc2C1=O` (stereo not given)?
HCV inh: 9%; Sm TGR inh: 1%; Pf growth 96h: 0%; Pf growth 48h: 3%; SARS PLP yeast: 0%; HCMV inh: -2

Results for COc1ccc(S(=O)(=O)N2CCC(C(=O)NCCc3ccccc3)CC2)cc1 ?
HCV inh: 5%; Sm TGR inh: 5%; Pf growth 96h: -22%; Pf growth 48h: -11%; SARS PLP yeast: 5%; HCMV inh: 5

What do the screens show for `Cc1ccc(C)c(S(=O)(=O)NCC(=O)Nc2sc3c(c2C(N)=O)CCC(C)C3)c1` (stereo not given)?
HCV inh: 7%; Sm TGR inh: 3%; Pf growth 48h: 24%; SARS PLP yeast: -1%; HCMV inh: -38

How did Cc1ccccc1CN1C[C@@H]2C[C@@H](c3cn[nH]c3-c3ccc(F)cc3)N3CCC[C@@]23C1=O do in these assays?
HCV inh: inconclusive; Sm TGR inh: -5%[57.1 µM]; Pf growth 96h: 5%; Pf growth 48h: inconclusive; SARS PLP yeast: 0%; HCMV inh: -71*

How did CCN(Cc1ccccc1)C(=O)c1cc2ccc3cccnc3c2[nH]1 do in these assays?
Sm TGR inh: 6%; HCMV inh: -35

Results for O=c1c2c(-c3ccco3)csc2nc(SCc2cn3cccnc3n2)n1-c1ccccc1 ?
HCV inh: -27%; Sm TGR inh: inconclusive; Pf growth 96h: 9.3µM*; Pf growth 48h: 7.4µM*; SARS PLP yeast: -2%; HCMV inh: 48
